# From PubChem BioAssay (EPA / NIEHS)
# Records with an inconclusive call do not appear. The source made the active and inactive calls. Rule for the calls: active = hit-call score of the fitted dose curve at least 0.9, where 1 is the maximum; inconclusive = response in the unintended direction; inactive = score below 0.9.
# Target: AR (gene 367) (UniProt P10275)
# Assay: ACEA_AR_antagonist_80hr: ACEA Biosciences xCELLigence Real-Time Cell Analysis on Androgen Receptor Antagonism for Proliferation (AID 2283787)
# Procedure: ACEA_AR_antagonist is a cell-based, single-readout assay that uses 22Rv1, a human prostate cancer cell line, with measurements taken at 80 hours after chemical dosing in a 384-well plate, although TO5 and TO6 (mc0.srcf) used a 96-well plate. Differences in plate size can be ignored given data normalization.ACEA_AR_antagonist_80hr is one of two assay component(s) measured or calculated from the ACEA_AR assay. It is designed to make measurements of real-time cell-growth kinetics, a form of growth reporter, as detected with electrical impedance signals by Real-Time Cell Electrode Sensor (RT-CES) technology.Data from the assay component ACEA_AR_antagonist_80hr was analyzed in the positive analysis fitting direction relative to DMSO as the negative control and baseline of activity. Using a type of growth reporter, measures of the cells for loss-of-signal activity can be used to understand the signaling at the pathway-level as they relate to the gene AR. Furthermore, this assay endpoint can be referred to as a primary readout, because this assay has produced multiple assay endpoints where this one serves a signaling function. To generalize the intended target to other relatable targets, this assay endpoint is annotated to the nuclear receptor intended target family, where the subfamily is steroidal.
# The xCELLigence system Multi-E-Plate stations were used to measure the time-dependent response to chemicals. Each compound was tested in an eight-point, 1:4 serial dilution series starting at a maximum final concentration of 100 uM. A maximum starting concentration of 0.5% DMSO was present in the 100 uM chemical samples and was diluted along with the test article dilution series. The screen was performed in biological duplicate using two separate, 96-well, E-Plates 96 for each dilution series (n = 2). Positive controls (MG132 and testosterone) and a negative control (assay media) were tested in quadruplicate on each testing plate. […] Reference compounds were tested with 8 concentrations with 1:5 serial dilutions. All screening was carried out by ACEA Biosciences, Inc. (San Diego, CA). 22Rv1 cells purchased from ATCC were maintained in media supplemented with 10% fetal bovine serum (FBS). Before screening, 22Rv1 cells were preconditioned in assay medium. Cells were then detached and seeded in E-Plates 96 in assay medium. After overnight monitoring of growth once every hour, compounds were added to […] cells and remained in the medium until the end of the experiment. Cellular responses were then recorded once every 5 min for the first 5 h, and once every hour for an additional 100 h.
# Chain of AR (gene 367) (P10275 whole entry, looked up): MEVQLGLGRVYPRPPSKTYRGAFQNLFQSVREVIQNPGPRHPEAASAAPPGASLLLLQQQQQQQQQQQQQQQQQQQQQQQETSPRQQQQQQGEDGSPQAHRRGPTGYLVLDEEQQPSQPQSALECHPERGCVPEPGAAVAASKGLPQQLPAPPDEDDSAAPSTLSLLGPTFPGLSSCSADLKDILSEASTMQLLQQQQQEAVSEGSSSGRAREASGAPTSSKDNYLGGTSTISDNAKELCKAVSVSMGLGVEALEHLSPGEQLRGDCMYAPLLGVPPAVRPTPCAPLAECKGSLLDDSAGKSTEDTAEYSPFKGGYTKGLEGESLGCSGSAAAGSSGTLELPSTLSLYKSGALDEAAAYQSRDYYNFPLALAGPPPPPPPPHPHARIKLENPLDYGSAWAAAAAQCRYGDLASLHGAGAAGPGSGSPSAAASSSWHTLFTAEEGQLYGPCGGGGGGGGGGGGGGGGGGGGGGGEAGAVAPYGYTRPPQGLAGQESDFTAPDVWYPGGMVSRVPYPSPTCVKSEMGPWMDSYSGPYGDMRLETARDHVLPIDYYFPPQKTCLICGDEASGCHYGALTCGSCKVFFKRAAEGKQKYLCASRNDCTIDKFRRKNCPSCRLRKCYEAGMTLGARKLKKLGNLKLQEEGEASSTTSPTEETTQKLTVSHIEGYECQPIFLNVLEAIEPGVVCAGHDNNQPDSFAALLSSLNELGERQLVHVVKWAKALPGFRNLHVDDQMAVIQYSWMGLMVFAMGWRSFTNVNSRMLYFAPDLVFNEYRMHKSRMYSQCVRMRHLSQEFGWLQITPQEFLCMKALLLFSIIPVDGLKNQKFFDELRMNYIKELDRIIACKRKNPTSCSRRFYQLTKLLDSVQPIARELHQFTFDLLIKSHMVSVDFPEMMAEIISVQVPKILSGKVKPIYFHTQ
SMILES,outcome,AC50
CCCN(CCC)C(=O)SCC,inactive,
COC(=O)CSc1cc(N=c2sc(=O)n3n2CCCC3)c(F)cc1Cl,inactive,
CC(C)(c1ccc(O)cc1)c1ccc(O)cc1,,43.6 µM (active)
O=C(O)C1(C(=O)Nc2ccc(Cl)cc2Cl)CC1,,65.1 µM (active)
c1ccc2[nH]c(-c3cscn3)nc2c1,,50 µM (active)
CN(C)C(=O)Nc1ccc(Cl)c(Cl)c1,,40.8 µM (active)
C[C@]12CC[C@@H]3c4ccc(O)cc4C[C@@H](CCCCCCCCCS(=O)CCCC(F)(F)C(F)(F)F)[C@H]3[C@@H]1CC[C@@H]2O (some centres not stated),,11.9 µM (active)
CCCCOCCOCCOCc1cc2c(cc1CCC)OCO2,,76.3 µM (active)
CC1(C)C(C=C(Cl)Cl)C1C(=O)OCc1cccc(Oc2ccccc2)c1 (configuration not stated),,33 µM (active)
CSC(=O)c1cccc2nnsc12,inactive,
CCOC(=O)C(C)Oc1ccc(Oc2nc3ccc(Cl)cc3o2)cc1 (configuration not stated),,42.6 µM (active)
CCCOC(=O)c1ccc(C(=O)OCCC)nc1,inactive,
O=C(c1ccc(O)cc1O)c1ccc(O)cc1O,,26.3 µM (active)
Cc1nn(C)c(Oc2ccccc2)c1C=NOCc1ccc(C(=O)OC(C)(C)C)cc1,,12.7 µM (active)
CCSC(=O)N(CC(C)C)CC(C)C,inactive,
N#CSCSc1nc2ccccc2s1,,15.1 µM (active)
O=C(c1ccccc1)C1CCCCC1,inactive,
